Compound in the experiment: C#CCNC(=O)CCSSCCC(=O)NCCc1ccc(C=O)c(C=O)c1
Briefly: lysine labeling ratio R10:1 (500 µM / 50 µM probe), SILAC-ABPP in living cells; higher = lower intrinsic lysine reactivity toward the probe, active = 2 or less. Particulars: HeLa; probe concentrations 500 vs 50 µM. In outline:
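For each lysine, R is the median over forward and reverse replicates of the filtered median MS1 peptide ratio of high probe to low probe. The probe, an alkyne-tagged, disulfide-linked lysine probe, was given at 500 µM or 50 µM to living SILAC light and heavy HeLa cells in PBS at room temperature, with label swaps. Values are capped at 20.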
Sequence of UniProt P00533 (P00533 whole entry): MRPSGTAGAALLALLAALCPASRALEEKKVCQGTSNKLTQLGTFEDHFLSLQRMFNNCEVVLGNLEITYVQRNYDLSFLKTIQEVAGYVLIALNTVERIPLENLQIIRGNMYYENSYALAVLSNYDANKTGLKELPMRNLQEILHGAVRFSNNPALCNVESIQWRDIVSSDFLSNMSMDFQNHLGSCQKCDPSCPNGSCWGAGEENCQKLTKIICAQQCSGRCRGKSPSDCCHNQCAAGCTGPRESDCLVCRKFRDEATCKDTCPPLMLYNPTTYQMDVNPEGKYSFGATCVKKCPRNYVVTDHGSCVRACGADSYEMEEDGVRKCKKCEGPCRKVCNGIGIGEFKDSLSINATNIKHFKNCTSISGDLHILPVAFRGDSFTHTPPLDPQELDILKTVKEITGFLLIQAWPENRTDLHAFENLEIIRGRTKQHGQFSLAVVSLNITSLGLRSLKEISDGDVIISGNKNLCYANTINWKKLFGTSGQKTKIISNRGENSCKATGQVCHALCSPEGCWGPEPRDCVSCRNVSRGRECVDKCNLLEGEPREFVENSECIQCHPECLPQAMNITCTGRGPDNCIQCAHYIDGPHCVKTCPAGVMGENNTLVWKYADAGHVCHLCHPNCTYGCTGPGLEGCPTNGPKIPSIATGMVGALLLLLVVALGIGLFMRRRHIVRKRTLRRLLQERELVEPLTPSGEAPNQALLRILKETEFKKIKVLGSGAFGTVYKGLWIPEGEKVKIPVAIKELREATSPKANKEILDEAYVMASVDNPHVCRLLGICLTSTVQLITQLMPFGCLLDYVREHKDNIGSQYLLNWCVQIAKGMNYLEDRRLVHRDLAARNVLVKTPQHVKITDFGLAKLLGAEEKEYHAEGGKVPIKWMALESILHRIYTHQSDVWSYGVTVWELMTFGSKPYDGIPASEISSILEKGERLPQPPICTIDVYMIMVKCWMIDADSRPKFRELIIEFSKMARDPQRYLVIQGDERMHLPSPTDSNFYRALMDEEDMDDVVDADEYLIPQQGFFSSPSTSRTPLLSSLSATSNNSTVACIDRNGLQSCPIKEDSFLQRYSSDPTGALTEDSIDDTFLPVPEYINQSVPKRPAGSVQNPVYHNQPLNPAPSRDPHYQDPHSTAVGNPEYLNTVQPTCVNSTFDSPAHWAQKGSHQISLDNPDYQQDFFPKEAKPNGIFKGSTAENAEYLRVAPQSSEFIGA
Sequence of UniProt O60245 (O60245 whole entry): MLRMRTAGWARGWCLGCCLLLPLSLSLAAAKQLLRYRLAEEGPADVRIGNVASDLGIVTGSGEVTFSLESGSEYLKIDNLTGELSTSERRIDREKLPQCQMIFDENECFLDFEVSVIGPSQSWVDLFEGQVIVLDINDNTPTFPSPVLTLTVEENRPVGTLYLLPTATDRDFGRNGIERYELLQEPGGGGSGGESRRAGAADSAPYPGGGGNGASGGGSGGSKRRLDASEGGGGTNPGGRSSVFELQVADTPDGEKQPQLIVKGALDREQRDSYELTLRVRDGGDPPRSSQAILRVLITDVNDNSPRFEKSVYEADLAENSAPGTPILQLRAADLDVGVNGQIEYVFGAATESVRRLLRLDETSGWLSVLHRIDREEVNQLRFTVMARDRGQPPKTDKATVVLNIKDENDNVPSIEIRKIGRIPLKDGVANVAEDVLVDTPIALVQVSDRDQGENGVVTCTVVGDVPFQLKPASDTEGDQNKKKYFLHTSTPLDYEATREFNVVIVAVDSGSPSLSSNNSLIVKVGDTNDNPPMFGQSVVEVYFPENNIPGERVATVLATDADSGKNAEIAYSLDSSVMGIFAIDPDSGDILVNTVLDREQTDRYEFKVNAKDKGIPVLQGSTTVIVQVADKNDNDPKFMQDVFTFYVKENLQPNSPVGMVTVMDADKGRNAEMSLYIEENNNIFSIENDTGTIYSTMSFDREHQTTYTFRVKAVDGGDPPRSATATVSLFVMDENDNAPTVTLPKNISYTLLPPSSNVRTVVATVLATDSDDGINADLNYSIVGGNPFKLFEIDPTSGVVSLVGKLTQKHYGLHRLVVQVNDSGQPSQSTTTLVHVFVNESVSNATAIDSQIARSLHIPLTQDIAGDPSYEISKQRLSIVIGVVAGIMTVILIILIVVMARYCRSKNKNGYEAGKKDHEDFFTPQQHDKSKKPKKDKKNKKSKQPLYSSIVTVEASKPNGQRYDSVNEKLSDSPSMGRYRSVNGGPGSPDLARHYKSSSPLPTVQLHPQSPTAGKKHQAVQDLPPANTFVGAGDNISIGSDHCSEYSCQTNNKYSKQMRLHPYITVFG
Sequence of UniProt O14786 (O14786 whole entry): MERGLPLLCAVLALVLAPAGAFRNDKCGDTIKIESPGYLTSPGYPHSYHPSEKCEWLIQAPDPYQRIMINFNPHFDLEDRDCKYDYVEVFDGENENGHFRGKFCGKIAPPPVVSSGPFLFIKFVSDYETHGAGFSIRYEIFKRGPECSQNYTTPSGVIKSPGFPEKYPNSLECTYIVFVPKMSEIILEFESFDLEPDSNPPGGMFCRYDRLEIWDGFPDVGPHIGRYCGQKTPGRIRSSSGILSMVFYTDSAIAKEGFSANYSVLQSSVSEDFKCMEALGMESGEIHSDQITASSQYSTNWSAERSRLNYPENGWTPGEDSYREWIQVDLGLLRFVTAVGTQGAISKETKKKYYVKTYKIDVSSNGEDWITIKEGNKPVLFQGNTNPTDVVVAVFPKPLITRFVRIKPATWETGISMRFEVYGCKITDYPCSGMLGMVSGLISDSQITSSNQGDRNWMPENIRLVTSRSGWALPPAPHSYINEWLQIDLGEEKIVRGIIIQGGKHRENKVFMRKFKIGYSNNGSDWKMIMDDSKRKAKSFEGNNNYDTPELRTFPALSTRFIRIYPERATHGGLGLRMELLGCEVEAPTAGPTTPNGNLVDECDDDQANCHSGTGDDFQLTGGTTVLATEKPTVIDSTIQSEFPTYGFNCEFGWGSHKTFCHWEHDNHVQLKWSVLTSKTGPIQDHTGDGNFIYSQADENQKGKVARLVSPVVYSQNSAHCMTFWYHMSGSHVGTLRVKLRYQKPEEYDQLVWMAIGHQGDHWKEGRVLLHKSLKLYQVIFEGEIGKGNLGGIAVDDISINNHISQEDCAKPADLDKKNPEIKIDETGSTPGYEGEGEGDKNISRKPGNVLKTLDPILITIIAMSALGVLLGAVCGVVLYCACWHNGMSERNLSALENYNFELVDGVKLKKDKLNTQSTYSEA
Sequence of UniProt P62258 (P62258 whole entry): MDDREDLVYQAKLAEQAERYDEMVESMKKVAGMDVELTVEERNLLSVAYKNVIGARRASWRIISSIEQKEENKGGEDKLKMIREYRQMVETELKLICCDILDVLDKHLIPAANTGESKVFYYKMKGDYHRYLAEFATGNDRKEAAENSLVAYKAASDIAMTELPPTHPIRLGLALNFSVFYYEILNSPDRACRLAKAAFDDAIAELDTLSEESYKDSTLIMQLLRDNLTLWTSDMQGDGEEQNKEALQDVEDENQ
Sequence of UniProt Q9H4F8 (Q9H4F8 whole entry): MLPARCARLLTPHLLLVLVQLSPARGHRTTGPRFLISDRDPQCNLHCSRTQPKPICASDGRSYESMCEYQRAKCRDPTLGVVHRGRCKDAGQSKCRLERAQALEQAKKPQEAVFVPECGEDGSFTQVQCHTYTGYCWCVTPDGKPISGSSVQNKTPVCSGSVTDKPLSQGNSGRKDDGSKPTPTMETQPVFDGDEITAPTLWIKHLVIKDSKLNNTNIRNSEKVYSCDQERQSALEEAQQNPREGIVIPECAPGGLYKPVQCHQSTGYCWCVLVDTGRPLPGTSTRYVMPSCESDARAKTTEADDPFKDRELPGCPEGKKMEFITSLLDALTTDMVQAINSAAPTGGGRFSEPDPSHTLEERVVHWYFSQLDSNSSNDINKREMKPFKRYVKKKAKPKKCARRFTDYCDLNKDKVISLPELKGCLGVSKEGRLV
Sequence of UniProt Q6NZI2 (Q6NZI2 whole entry): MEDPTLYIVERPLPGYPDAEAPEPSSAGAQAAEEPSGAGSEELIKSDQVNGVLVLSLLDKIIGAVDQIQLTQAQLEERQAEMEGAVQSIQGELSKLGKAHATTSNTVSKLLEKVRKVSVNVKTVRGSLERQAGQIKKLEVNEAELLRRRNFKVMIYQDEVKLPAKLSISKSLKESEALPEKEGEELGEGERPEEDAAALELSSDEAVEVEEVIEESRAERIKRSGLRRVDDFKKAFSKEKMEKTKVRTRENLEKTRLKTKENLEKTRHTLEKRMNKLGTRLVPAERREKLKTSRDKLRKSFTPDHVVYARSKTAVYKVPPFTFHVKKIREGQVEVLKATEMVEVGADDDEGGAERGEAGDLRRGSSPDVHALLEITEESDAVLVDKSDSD
Sequence of UniProt P69905 (P69905 whole entry): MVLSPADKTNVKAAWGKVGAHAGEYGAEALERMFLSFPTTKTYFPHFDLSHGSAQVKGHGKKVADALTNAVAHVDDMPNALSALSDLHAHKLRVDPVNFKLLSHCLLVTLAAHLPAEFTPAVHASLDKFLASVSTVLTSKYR
Sequence of UniProt P12004 (P12004 whole entry): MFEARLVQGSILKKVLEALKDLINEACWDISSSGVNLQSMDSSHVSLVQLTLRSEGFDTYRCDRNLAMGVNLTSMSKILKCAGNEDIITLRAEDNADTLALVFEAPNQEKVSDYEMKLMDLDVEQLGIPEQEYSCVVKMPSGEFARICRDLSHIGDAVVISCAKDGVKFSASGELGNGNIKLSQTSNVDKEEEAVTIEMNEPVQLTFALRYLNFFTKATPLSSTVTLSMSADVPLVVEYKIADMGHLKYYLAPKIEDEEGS
For the target “SURF4 (lysine site: K22) (UniProt O15260)”, the “lysine labeling ratio R10:1” value was 3.81 (inactive). Turning to “CD109 (lysine site: K1291) (UniProt Q6YHK3)”, the “lysine labeling ratio R10:1” value was 2.41 (inactive).

With “PCNA (lysine site: K254) (UniProt P12004)”, the “lysine labeling ratio R10:1” value is 1.56 (active).

Consider “EGFR (lysine site: K325) (UniProt P00533)”, for which the “lysine labeling ratio R10:1” value was 5.84 (inactive).

On to “PRDX1 (lysine site: K109) (UniProt Q06830)”, for which the “lysine labeling ratio R10:1” value is 2.64 (inactive). In the case of “ERP29 (lysine site: K137) (UniProt P30040)” it was 6.12 (inactive); in that of “AHNAK (lysine site: K130) (UniProt Q09666)”, 1.37 (active); in that of “PNN (lysine site: K202) (UniProt Q9H307)”, 3 (inactive). As for “EGFR (lysine site: K226) (UniProt P00533)”, the “lysine labeling ratio R10:1” value is 11 (inactive).

On to “MSLN (lysine site: K306) (UniProt Q13421)”, for which the “lysine labeling ratio R10:1” value was 1.74 (active). Turning to “NRP1 (lysine site: K538) (UniProt O14786)”, the “lysine labeling ratio R10:1” value is 2.73 (inactive). For the target “STOM (lysine site: K198) (UniProt P27105)”, the “lysine labeling ratio R10:1” value was 5.83 (inactive). In the case of “XRCC5 (lysine site: K648) (UniProt P13010)” it was 1.9 (active). With UniProt O94991 (lysine site: K280), the “lysine labeling ratio R10:1” value was 1.34 (active). As to “AGRN (lysine site: K1708) (UniProt O00468)”, the “lysine labeling ratio R10:1” value is 2.99 (inactive).

For the target UniProt P62258 (lysine site: K125), the “lysine labeling ratio R10:1” value was 1.05 (active). For “CEP250 (lysine site: K1048) (UniProt Q9BV73)”, the “lysine labeling ratio R10:1” value is 7.19 (inactive). Consider “EGFR (lysine site: K500) (UniProt P00533)”, for which the “lysine labeling ratio R10:1” value is 12.8 (inactive). For UniProt P62491 (lysine site: K179), the “lysine labeling ratio R10:1” value was 2.31 (inactive). In the case of “PSMA3 (lysine site: K65) (UniProt P25788)” it was 1.97 (active); in that of “SLC9A3R1 (lysine site: K227) (UniProt O14745)”, 3.96 (inactive); in that of “TNFRSF10A (lysine site: K191) (UniProt O00220)”, 6.6 (inactive). In the case of “PTPRM (lysine site: K231) (UniProt P28827)” it was 1.53 (active); in that of “HSPA9 (lysine site: K121) (UniProt P38646)”, 1.51 (active). On to “HBA1 (lysine site: K17) (UniProt P69905)”, for which the “lysine labeling ratio R10:1” value is 3.74 (inactive).

With “SMOC1 (lysine site: K381) (UniProt Q9H4F8)”, the “lysine labeling ratio R10:1” value was 1.04 (active). Take UniProt Q6NZI2 (lysine site: K258): the “lysine labeling ratio R10:1” value is 9.27 (inactive). In the case of UniProt P04439 (lysine site: K92) it was 3.31 (inactive). In the case of “SPTBN1 (lysine site: K2177) (UniProt Q01082)” it was 14.1 (inactive); in that of “FZD6 (lysine site: K149) (UniProt O60353)”, 0.883 (active).

Turning to “EDIL3 (lysine site: K157) (UniProt O43854)”, the “lysine labeling ratio R10:1” value is 3.03 (inactive).

In the case of UniProt Q12891 (lysine site: K148), the “lysine labeling ratio R10:1” value is 1.46 (active).

For UniProt O60245 (lysine site: K713), the “lysine labeling ratio R10:1” value was 2.99 (inactive).

For the target “CACNA2D1 (lysine site: K232) (UniProt P54289)”, the “lysine labeling ratio R10:1” value is 3.57 (inactive). On to “RPL4 (lysine site: K239) (UniProt P36578)”, for which the “lysine labeling ratio R10:1” value is 2.48 (inactive).

UniProt O60245 (lysine site: K223): the “lysine labeling ratio R10:1” value was 5.15 (inactive). Take “TAGLN2 (lysine site: K156) (UniProt P37802)”: the “lysine labeling ratio R10:1” value was 1.43 (active).

For the target UniProt Q15149 (lysine site: K1150), the “lysine labeling ratio R10:1” value is 3.29 (inactive). In the case of “MCAM (lysine site: K217) (UniProt P43121)” it was 2.14 (inactive). For “ATP1B1 (lysine site: K277) (UniProt P05026)”, the “lysine labeling ratio R10:1” value was 17.2 (inactive).

Source of the values: the supplement of paper PMC11001985.
